MITF act = activators of MITF-driven TRPM1 promoter reporter, primary screen, cell-based, SK-MEL-5, luciferase, single point; activation, % at 12.5 µM; 300,000 tested, 0.75% active; SK-MEL-5 TRPM1-promoter luciferase, 24 h; % of positive control, neutral wells = 0;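 active = mean activation of at least 80% with every replicate also reaching 80%; inconclusive = mean reaches 80% but some replicate falls short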
esBAF inh = Bmi1 luciferase reporter increase in mESCs, primary screen, esBAF inhibitor project, mouse ES cells, Bmi1 luciferase knock-in, single point; reporter increase, % at 12.5 µM; 350,000 tested, 2% active; 24 h; 100% = twice the neutral-well signal; in the data active = activation above about 40%; inconclusive = no clear call, values can overlap the other calls;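 note: a rise in the Bmi1 reporter signal indicates esBAF inhibition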
MLL AF4-AF9 inh = inhibitors of AF4 peptide binding to AF9, primary screen, biochemical, AlphaScreen, biotin-AF4 peptide, FLAG-AF9, single point | 350,000 tested, 0.47% active | AID 651704, 2012 | Protein AF-9 (Homo sapiens), P42568 | inhibition, % at 10 µM;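 active = every replicate reaching a set inhibition limit, whatever the replicate mean, cut at about 25% in these data; inconclusive = mean inhibition reaches that limit but some replicates miss it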
Wnt bcat act = Wnt/beta-catenin pathway activators, primary screen, cell-based, plate reader, single point | Wnt/beta-catenin reporter cell assay, activator | activation, % at 9.35 µM | 300,000 tested, 1.2% active | AID 743398, 2014; in the data active = activation above about 30%, passing the limit was not always enough; inconclusive = no clear call, values can overlap the other calls
FGF22 binding = binders of human FGF22 protein, primary screen, FGF22 synaptogenesis inhibitor project, biophysical, thermal shift, single point; Fibroblast growth factor 22 (Homo sapiens), Q9HCT0; recombinant FGF22 thermal shift, SYPRO orange fluorescence; percent of sucrose octasulfate shift, DMSO zero; AID 651658, 2012; activity (Tm shift, normalised), % at 9.99 µM; 340,000 tested, 1.5% active;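 active = mean Tm shift, scaled 0 neutral to 100 positive control, at about 1.3% or above, every replicate too, limit read from the data; inconclusive = no clear call, values can overlap the other calls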
Target sequence (Q9HCT0 whole entry, looked up): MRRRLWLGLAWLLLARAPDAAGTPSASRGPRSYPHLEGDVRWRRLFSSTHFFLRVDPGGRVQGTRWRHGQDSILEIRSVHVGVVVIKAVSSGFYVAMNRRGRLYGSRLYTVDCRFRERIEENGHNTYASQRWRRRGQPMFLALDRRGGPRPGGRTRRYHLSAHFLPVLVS
SMARCA2 activ = SMARCA2 (BRM) function activators, primary screen, cell-based, luminescence, high throughput. 370,000 tested, 1% active. activation, % at 9.1 µM. MG213 cells, MMTV-luciferase reporter, dexamethasone, overnight; in the data active = activation above about 7.8%
A number is an active result; – = inactive; ? = inconclusive; · = no result given. Shown are actives, neighbours in structure and some others; about 4.3% of the full set was active somewhere.

SMILES	MITF act	esBAF inh	MLL AF4-AF9 inh	Wnt bcat act	FGF22 binding	SMARCA2 activ
CCN(CC)c1ccc(NC(=O)CN(C)Cc2cccs2)cc1	–	–	27	–	–	–
Cc1ccc(SC[C@H](CC(C)C)N2CCN(C)CCC2=O)cc1	–	58	–	–	–	–
Oc1c(C(Nc2ccccn2)c2ccccn2)ccc2cccnc12 (stereo unspecified)	–	·	·	76.2	·	–
CC(=O)c1cccc(NC(=O)NCCc2ccc(Cl)cc2)c1	–	–	–	–	–	–
CNC[C@H]1Oc2ccc(NC(=O)CCC(F)(F)F)cc2C(=O)N([C@@H](C)CO)C[C@@H]1C	·	–	–	·	–	·
O=C(c1ccccn1)N1CC[C@H]2[C@H](CO)Nc3ccc(-c4ccccc4)cc3[C@H]21	·	–	–	·	–	·
CO[C@@H]1CN(C)C(=O)c2cc(NS(=O)(=O)c3cccc(F)c3)ccc2OC[C@H](C)N(C(=O)Cc2cccnc2)C[C@@H]1C	·	–	–	·	–	·
Cn1cnc(S(=O)(=O)N2CC[C@@H]3[C@H]2c2cc(C#Cc4ccccc4)ccc2N[C@@H]3CO)c1	·	–	–	·	–	·
Cc1ccc(OCc2nc(-c3cccnc3)no2)cc1C	–	36.7	–	–	–	–
C[C@@H]1CCCCO[C@H](CN(C)C(=O)NC2CCCCC2)[C@@H](C)CN([C@@H](C)CO)C(=O)c2cc(NS(C)(=O)=O)ccc2O1	·	–	·	·	–	·
CCc1ccc(C(=O)CCC2CCCCC2=O)cc1 (stereo unspecified)	89	–	·	·	·	·
CCOC(=O)c1c(C)[n+]([O-])c2ccc3c(non3O)c12	–	·	–	–	44.2	–
CCOC(=O)[C@@]12CN(C(=O)OC(C)(C)C)CC=C1N(Cc1ccc(OC)cc1)C(=O)[C@H]2CC(=O)N1CCC(c2ccccc2)CC1	·	·	·	·	·	–
C[C@@H]1CN([C@@H](C)CO)C(=O)Cc2cc(NC(=O)CCC(F)(F)F)ccc2O[C@H]1CN(C)CC1CCCCC1	·	–	–	·	–	·
COCC#Cc1ccc(CC[C@H]2O[C@H]3CC[C@@H](CO)O[C@H]3C[C@@H]2n2cc(C3(O)CCCC3)nn2)cc1	·	·	–	·	·	·
CCS(=O)(=O)N1CC2(CN(C(=O)Nc3c(C)noc3C)[C@H](CO)c3[nH]c4cc(OC)ccc4c32)C1	·	·	–	·	–	·
Cc1noc(C)c1NC(=O)Nc1cccc2c1O[C@@H](CN(C)C(=O)Nc1cccc3ccccc13)[C@H](C)CN([C@H](C)CO)C2=O	·	–	–	·	–	·
CCOc1cc(CO)cc(Br)c1OCC(=O)Nc1ccccc1C	–	–	–	–	43	–
C[C@@H]1CN([C@@H](C)CO)C(=O)Cc2cc(NC(=O)Nc3ccc(F)cc3)ccc2O[C@@H]1CN(C)C(=O)Nc1ccc(C(F)(F)F)cc1	·	–	·	·	–	·
Cc1ccc(S(=O)(=O)N[C@H]2C=C[C@@H](CC(=O)NCCN3CCCCC3)O[C@H]2CO)cc1	·	–	–	·	–	·
Cc1cc(C(=O)COC(=O)c2ccc(NC(=O)CC#N)cc2)c(C)n1C1CC1	–	68.1	–	–	–	–
C[C@H](CO)N1C[C@H](C)[C@@H](CN(C)Cc2ccccc2)Oc2ccc(NC(=O)Nc3ccc4c(c3)OCO4)cc2CC1=O	·	–	?	·	–	·
COC(=O)C1=CO[C@@H](O[C@@H]2O[C@H](CO)[C@@H](O)[C@H](O)[C@H]2O)C2C(CO)=CCC12 (stereo partly specified)	–	–	–	–	–	–
CCOC(=O)Nc1sc2c(c1C#N)CCC(C)C2 (stereo unspecified)	83	?	·	·	·	·
C=CCNC(=O)[C@@H]1[C@H]2C(=O)O[C@H](c3ccccc3)[C@H](c3ccccc3)N2[C@H](c2ccc(O)cc2)[C@@]12C(=O)Nc1ccc(C#CC3=CCCCC3)cc12	·	·	–	·	–	·
SMILES	MITF act	esBAF inh	MLL AF4-AF9 inh	Wnt bcat act	FGF22 binding	SMARCA2 activ
C[C@H](CO)N1C[C@H](C)[C@@H](CN(C)S(=O)(=O)c2cn(C)cn2)OCCCC[C@H](C)Oc2ccc(NC(=O)Nc3ccc4c(c3)OCO4)cc2C1=O	·	44.5	–	·	–	·
C#CCSc1nnc(-c2ccc(O)cc2)o1	?	69	–	46	–	–
C[C@H](CO)N1C[C@H](C)[C@H](CN(C)Cc2ccc(-c3ccccc3)cc2)Oc2ccc(N(C)C)cc2C1=O	·	–	49	·	–	·
CC(C)Sc1ccc(C(=O)Nc2ccc(F)cc2F)cn1	?	·	–	49	–	–
CCOc1ccc(-c2c(C(=O)N/N=C/c3ccccc3)nnn2-c2nonc2N)cc1	·	–	–	33.5	–	–
COc1ccc(/C=C/C(=O)c2ccc(O)cc2)cc1	–	–	–	–	1.5	–
CCOC(=O)c1sc(NC(=O)c2ccc(OC)cc2)nc1C	–	46.9	–	–	–	–

Compound activity deposited in PubChem BioAssay by several laboratories.
